Data as given in the supplement of paper PMC7156485.
± gives the standard deviation of the averaged measurements.

Tests used:
Settings in all cases: concentration: 10 µM; 24 h
HCC1569 [1] = test: cell number relative to DMSO (% of DMSO); higher = more cells (less growth inhibition / toxicity)
How it was run: (§1)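 H1.0 nuclear intensity or cell number is stated as percent of the plate control, based on the median of replicates, and HCC1569 values were smoothed for positional effects. These came from HCC1569 and TDF cells treated with compounds at 10 µM for 24 h at 37 °C in triplicate, then fixed in 3.7% formaldehyde and stained with a rabbit anti-H1.0 antibody, an AlexaFluor 647 secondary and DAPI.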

TDF [2] = test: as above
How it was run: as §1

TDF [3] = test: H1.0 immunofluorescence intensity relative to DMSO (% of DMSO); higher = stronger H1.0 induction, active = 120 or more
How it was run: as §1

HCC1569 [4] = test: H1.0 immunofluorescence intensity relative to DMSO (% of DMSO); higher = stronger H1.0 induction, active = 140 or more
How it was run: as §1
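For H1.0 immunofluorescence intensity relative to DMSO in this document: TDF is a line of transformed human dermal fibroblasts of mesenchymal origin.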
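For cell number relative to DMSO in this document: TDF denotes transformed human dermal fibroblasts of mesenchymal origin.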

Row | SMILES | cell number (HCC1569 [1]) | cell number (TDF [2]) | H1.0 immunofluorescence intensity (TDF [3]) | H1.0 immunofluorescence intensity (HCC1569 [4])
1 | COc1cc2c(cc1OC)-c1cc(=Nc3c(C)cc(C)cc3C)n(C)c(=O)n1CC2.Cl [Trequinsin.HCl] | 102 | 107 | 92.8 (inactive) | 118 (inactive)
2 | Cc1cccc(-c2[nH]c(C(C)(C)C)nc2-c2ccc3c(c2)OCO3)n1.Cl [TGF-b RI Inhibitor III] | 96.3 | 84 | 97.7 (inactive) | 122 (inactive)
3 | CCCCn1c(=O)c2c(ncn2CC(C)=O)n(CCCC)c1=O [Denbufylline] | 103 | 112 | 87.3 (inactive) | 106 (inactive)
4 | COc1ccccc1OCC(O)CO (stereo not drawn) [Guaifenesin] | 102 | 102 | 98 (inactive) | 116 (inactive)
5 | O=C(Nc1cccc(Nc2ncc(Br)c(NCCc3cnc[nH]3)n2)c1)N1CCCC1 | 51.2 | 33.8 | 113 (inactive) | 109 (inactive)
6 | O=C1c2ccccc2-c2n[nH]c3cccc1c23 | 93.2 | 107 | 92 (inactive) | 138 (inactive)
7 | CC1COC2=C1C(=O)C(=O)c1c2ccc2c1CCCC2(C)C (stereo not drawn) [Cryptotanshinone] | 96.6 | 64.9 | 106 (inactive) | 100 (inactive)
8 | C=CCc1ccc(O)c(-c2cc(CC=C)ccc2O)c1 [Magnolol] | 98 | 98.2 | 91.7 (inactive) | 83 (inactive)
9 | CC1(C)CC(NC(=O)C(=O)Nc2ccc(Cl)cc2)CC(C)(C)N1 | 104 | 107 | 91 (inactive) | 99.1 (inactive)
10 | O=c1c(O)c(-c2cc(O)c(O)c(O)c2)oc2cc(O)ccc12 [Robinetine] | 99 | 105 | 98.3 (inactive) | 90.7 (inactive)
11 | Cl.NOCC(=O)O.NOCC(=O)O [O-(Carboxymethyl)hydroxylamine hemihydrochloride] | 107 | 97.9 | 99.1 (inactive) | 105 (inactive)
12 | CC(N)C12CC3CC(CC(C3)C1)C2 (stereo not drawn) [Rimantadine] | 99.7 | 107 | 93.4 (inactive) | 112 (inactive)
13 | CC(N)C1CCC(C(=O)Nc2ccncc2)CC1.Cl.Cl (stereo not drawn) | 110 | 106 | 87.3 (inactive) | 90.1 (inactive)
14 | CCN1CCCC1CNC(=O)c1cc(S(N)(=O)=O)ccc1OC [(S)-(-)-Sulpiride] | 99.3 | 98.1 | 99.8 (inactive) | 101 (inactive)
15 | CCN1CCCC1CNC(=O)c1c(O)c(Cl)cc(Cl)c1OC.O=C(O)C(O)C(O)C(=O)O [S(+)-Raclopride L-tartrate] | 101 | 105 | 90.3 (inactive) | 99.9 (inactive)
16 | COc1cc(/C=C/C(=O)NCCn2c(C)cc3ccccc32)cc(OC)c1OC | 103 | 96.6 | 103 (inactive) | 106 (inactive)
17 | CCOC(=O)c1c(C)[nH]c(C=C2C(=O)Nc3ccccc32)c1C [VEGF Receptor 2 Kinase Inhibitor I] | 100 | 97.1 | 94.2 (inactive) | 103 (inactive)
18 | CNCCC(Oc1ccc(C(F)(F)F)cc1)c1ccccc1.Cl (stereo not drawn) [S-(+)-Fluoxetine hydrochloride] | 91.2 | 93.3 | 107 (inactive) | 111 (inactive)
19 | CC(=O)NCCc1ccc(O)c(O)c1 [N-Acetyldopamine monohydrate] | 101 | 111 | 96.7 (inactive) | 91.4 (inactive)
20 | CN=C(NC#N)Nc1ccc(C2=NNC(=O)CC2C)cc1 (stereo not drawn) [Siguazodan] | 103 | 104 | 95.4 (inactive) | 115 (inactive)
21 | O=C1Nc2ccccc2C1=Cc1c(Cl)[nH]c2ccccc12 [Cdk1 Inhibitor] | 56.6 | 9.63 | 149 (active) | 143 (active)
22 | OCCN(CCO)c1nc(N2CCCCC2)c2nc(N(CCO)CCO)nc(N3CCCCC3)c2n1 [Dipyridamole] | 94.2 ± 1.5 | 104 ± 7.8 | 85.7 (inactive) | 98.9 (inactive)
23 | CC1(C)CCC2=C(O1)c1ccccc1C(=O)C2=O [beta-Lapachone] | 59.7 ± 36 | 25.4 ± 9.7 | 114 (inactive) | 111 (inactive)
24 | CCN(CC)CCOC(=O)C1(C2CCCCC2)CCCCC1.Cl [Dicyclomine hydrochloride] | 100 | 96.7 | 99.8 (inactive) | 93.1 (inactive)
25 | CCC1C(=O)OCC1Cc1cncn1C.O=[N+]([O-])O (stereo not drawn) [Pilocarpine nitrate] | 98 | 86.9 | 98.7 (inactive) | 107 (inactive)
26 | O=c1cc(-c2ccc(O)cc2)oc2cc(OC3OC(CO)C(O)C(O)C3O)cc(O)c12 (stereo not drawn) [Apigenin-7-glucoside] | 98.2 | 99.3 | 93.7 (inactive) | 91 (inactive)

Row | SMILES | cell number (HCC1569 [1]) | cell number (TDF [2]) | H1.0 immunofluorescence intensity (TDF [3]) | H1.0 immunofluorescence intensity (HCC1569 [4])
27 | O=C1c2c(O)cc(O)cc2OC(c2ccc(O)c(O)c2)C1O (single isomer, unassigned; (+)) [(+)-Taxifolin] | 99.5 | 83.9 | 105 (inactive) | 102 (inactive)
28 | CC1OC(OC2C(Oc3cc(O)c4c(=O)c(O)c(-c5ccc(O)cc5)oc4c3)OC(CO)C(O)C2O)C(O)C(O)C1O (stereo not drawn) [Kaempferol-7-neohesperidoside] | 98.8 | 99.4 | 95.8 (inactive) | 87.9 (inactive)
29 | COc1ccc(CNC(=O)c2sc3nc(C)cc(C)c3c2N)cc1 | 100 | 102 | 97.5 (inactive) | 101 (inactive)
30 | Cc1nc2sccn2c(=O)c1CCN1CCC(=C(c2ccc(F)cc2)c2ccc(F)cc2)CC1 [Ritanserin] | 101 | 111 | 88.8 (inactive) | 105 (inactive)
31 | N#CC(=C(N)Sc1ccc(N)cc1)c1ccccc1C(F)(F)F [MEK1/2 Inhibitor] | 100 | 111 | 86 (inactive) | 110 (inactive)
32 | CCCNC(=O)NS(=O)(=O)c1ccc(Cl)cc1 [Chlorpropamide] | 101 | 96.2 | 93.2 (inactive) | 91.2 (inactive)
33 | Cl.O=C(CNC(=O)c1cccc(C(F)(F)F)c1)N[C@@H]1CCN(Cc2ccc(Cl)cc2)C1 | 89.9 | 96.8 | 89.1 (inactive) | 134 (inactive)
34 | CC[C@H](NC(=O)c1c(O)c(-c2ccccc2)nc2ccccc12)c1ccccc1 | 101 | 98.3 | 97.8 (inactive) | 107 (inactive)
35 | CC12CCC3c4ccc(O)cc4CCC3C1CCC2=O (stereo not drawn) [Estrone] | 102 ± 4.7 | 99.9 ± 9.3 | 96.7 (inactive) | 101 (inactive)
36 | N=c1nc(N2CCCCC2)cc(N)n1O [Minoxidil] | 99.9 ± 3.1 | 105 ± 3.1 | 92 (inactive) | 103 (inactive)
37 | CCn1cc(C(=O)O)c(=O)c2ccc(Cc3ccccc3)nc21 [Amfonelic acid] | 101 | 94.6 | 92.2 (inactive) | 95.4 (inactive)
38 | CC(=O)NCCc1c(Cc2ccccc2)[nH]c2ccccc12 [N-[2-(2-benzyl-1H-indol-3-yl)ethyl]acetamide] | 101 | 92.4 | 104 (inactive) | 98.9 (inactive)
39 | COc1ccc(-c2cc3c(C)nc(N)nc3n(C3CCC(OCCO)CC3)c2=O)cn1 (stereo not drawn) | 35 | 51 | 97.8 (inactive) | 191 (active)
40 | Nc1ncnc2n[nH]c(Nc3ccc(F)cc3)c12 [MNK1 Inhibitor] | 91.2 | 110 | 88.8 (inactive) | 140 (inactive)
41 | Cl.NC1C=CC=C(C(=O)O)C1 (stereo not drawn) [Gabaculine hydrochloride] | 103 | 108 | 102 (inactive) | 105 (inactive)
42 | Cl.NC(=NCc1ccccc1)NC(=O)c1nc(Cl)c(N)nc1N [Benzamil hydrochloride] | 94.7 | 105 | 92.3 (inactive) | 105 (inactive)
43 | C=CCc1ccc(O)c(-c2ccc(O)c(CC=C)c2)c1 [Honokiol] | 100 | 107 | 81 (inactive) | 101 (inactive)
44 | CCCCCC1OC1CC=CCC=CCC=CCCCC(=O)O (stereo not drawn) [14,15-Epoxyeicosatrienoic acid] | 103 | 112 | 103 (inactive) | 94.8 (inactive)
45 | Cc1scc2c1N(C(=O)CN1CCN(C)CC1)c1ccccc1NC2=O.Cl.Cl [Telenzepine dihydrochloride] | 107 | 94 | 99.8 (inactive) | 104 (inactive)
46 | CC(C[N+](C)(C)C)OC(N)=O (stereo not drawn) [Carbamyl-beta-methylcholine] | 105 | 99.5 | 89.1 (inactive) | 108 (inactive)
47 | CCC1(c2ccccc2)NC(=O)N(C)C1=O (stereo not drawn) [Mephenytoin] | 100 | 109 | 98.5 (inactive) | 104 (inactive)
48 | Cc1c(O)cc2c(c1C)OC(C)(CCCC(C)CCCC(C)CCCC(C)C)CC2 [D-γ-Tocopherol] | 100 | 98.7 | 98.5 (inactive) | 102 (inactive)
49 | CC(C)(C)c1cc(O)ccc1O [tert-Butylhydroquinone] | 104 | 97.2 | 96.4 (inactive) | 89.1 (inactive)
50 | CC1(C)CCC=[N+]1[O-] [5,5-Dimethyl-1-pyrroline-N-oxide] | 100 | 105 | 94.2 (inactive) | 99.5 (inactive)
51 | CN(C)C(=N)N=C(N)N [Metformin] | 100 | 94 | 95.9 (inactive) | 101 (inactive)
52 | CC(C)(Sc1cc(C(C)(C)C)c(O)c(C(C)(C)C)c1)Sc1cc(C(C)(C)C)c(O)c(C(C)(C)C)c1 [Probucol] | 102 | 106 | 91.9 (inactive) | 91.8 (inactive)
